The results in this text go back to PubChem BioAssay.

Molecules are shown by their SMILES. Calls of active or inactive are those of the source.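 Rule for the calls, unless noted: active = viability loss from added drug above about 55%, and viability with drug at most 40%, in both replicates (limit read from the data, passing the limit was not always enough); inconclusive = both conditions met in only one replicate; inactive = neither replicate meets both conditions.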

The first experiment is described as follows: H69AR cell proliferation blockers – human, duplicate replicates, primary screen (AID 580;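 active = viability at or under a set limit in both replicates, limit being median viability minus 3 SD, cut at about 48% in these data, passing the limit was not always enough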;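 note: 100% = mean luminescence of untreated wells and 0% = no signal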). The settings on record: H69AR lung tumor cells viability, ATP luminescence, 72 h; at 10 µM; stronger effect = lower value.
Consider `COC(=O)c1ccccc1NC(=O)c1noc2c1CCC2`, for which the viability (as a rule, a read-out of living cells in per cent, often relative to untreated cells) is 74.8% (inactive).
On to `Cc1ccc(S(=O)(=O)NCC(=O)N(CC(=O)NC2CCCCC2)Cc2ccco2)cc1`, for which the viability was 93.9% (inactive).
With `O=C(CNC1CCCCCC1)Nc1ccc(S(=O)(=O)NC2CC2)cc1`, the viability was 93.7% (inactive).
On the same count and under the same terms, the result for `Cn1c2c(c(=O)n(C)c1=O)C(c1cccc(Br)c1)C1C(=O)c3ccccc3C1=N2` (centres undefined) reads 40.6% (active); that for `CC(C)Nc1ncnc2c1cnn2-c1ccccc1`, 94.7% (inactive); that for `CN(C)/C=C(\C#N)c1nc2ccccc2[nH]1`, 98% (inactive).
The same measure, in the same setting: for `Oc1ccc2[nH]cnc2c1CN1CCCCC1` the value was 99.7% (inactive).
The same measure, in the same setting: for `COc1ccc(S(=O)(=O)C(C#N)c2nc3ccccc3nc2N2CCCC(C)C2)cc1` (centres undefined) the value was 75.5% (inactive).
In the case of `Cc1ccc(S(=O)(=O)N(CC(=O)NCc2ccco2)Cc2ccccc2F)cc1`, the viability was 107% (inactive).
`COc1ccc(C(=O)NCc2ccccc2OC)cc1`: the viability was 105% (inactive).
`CN(C)CCN1C(=O)c2oc3ccc(Cl)cc3c(=O)c2C1c1cccc(Br)c1` (centres undefined): the viability was 77.1% (inactive).
The same measure, in the same setting: the result for `CCOC(=O)Nc1ccc(OC)cc1S(=O)(=O)N1CCCCC1` reads 99% (inactive); that for `CCOC(=O)CSc1nnc([C@H](CC(C)C)NC(=O)OC(C)(C)C)o1`, 94.6% (inactive); that for `O=C(CSc1nnc(-c2ccccc2)c(-c2ccccc2)n1)N1CCOCC1`, 85.3% (inactive).
Same read-out and setting: for `CCOC(=O)C(C)Sc1nc2c(cnn2-c2ccc(C)cc2)c(=O)[nH]1` (centres undefined) the value was 14.4% (active).
Take `O=c1c2ccccc2nnn1CSc1nnc2sc3ccccc3n12`: the viability was 77.5% (inactive).
Still for that read-out and setting: for `COc1ncnc2c1N=C1CC(C)(C)CC(N)=C1S2` the value was 87.5% (inactive); for `CCc1ccc(CNCc2cccnc2)cc1`, 92.4% (inactive).
Turning to `O=C(NC1CCN(Cc2nnnn2CCc2ccccc2)CC1)c1ccccc1F`, the viability is 86.5% (inactive).
The same measure, in the same setting: for `COc1ccc(C(=O)N(CCCO)Cc2cc3c(C)ccc(C)c3[nH]c2=O)cc1OC` the value was 95.1% (inactive); for `Nc1cc(-c2ccccc2)ccc1O`, 73% (inactive); for `Cc1cc(NC(=O)COc2cccc3cccnc23)no1`, 81% (inactive).
With `Cc1cc(Br)ccc1NC(=O)CNC(=O)CSc1n[nH]c(N)n1`, the viability is 104% (inactive).
The same measure, in the same setting: the result for `CC(=O)NCCOc1cccc(OCCNC(C)=O)c1` reads 86.3% (inactive).

Another experiment in a line: MRP1 drug-resistance reversers in H69AR cells – cell-based, doxorubicin co-treatment, pilot screen (AID 601). The conditions noted are these: H69AR cells + 2 uM doxorubicin, CellTiter-Glo, 72 h; at 10 µM; stronger effect = higher value. (Cellular ATP, detected with luciferase, serves as a proxy for viable cell number.)
As to `C=C(c1cccc2ccccc12)P(=O)(O)O`, the differential viability (reversal) is 6.39% (inactive).
As to `COc1cc(NC(=O)c2cc(CC(C)C)on2)c(OC)cc1Cl`, the differential viability (reversal) is -3.37% (inactive).
The same measure, in the same setting: for `COc1ccccc1-n1c(SCC(N)=O)nnc1-c1ccccc1` the value was -0.18% (inactive); for `Cc1coc2cc3oc(=O)c4c(c3cc12)CCC4`, 6.42% (inactive); for `COc1ccc(NC(=O)CN2CCN(S(=O)(=O)c3ccc(Cl)cc3)CC2)cc1`, -11.3% (inactive).
On to `COc1cc(-c2nc(S(=O)(=O)c3ccccc3)c(N3CCOCC3)o2)cc(OC)c1OC`, for which the differential viability (reversal) was 14.8% (inactive).
`CCC(C)(C)NC(=O)C(OC(=O)c1ccco1)c1ccccc1OC` (centres undefined): the differential viability (reversal) is 18.8% (inactive).
`COc1ccc(-n2nnc3c(=O)n(C/C=C/c4ccccc4)cnc32)cc1`: the differential viability (reversal) is 8.94% (inactive).
Still for that read-out and setting: for `Cc1ccc(S(=O)(=O)N2CCOCC2)cc1C(=O)Nc1ccccn1` the value was 7.62% (inactive); for `CCOc1ccccc1NC(=O)NC1CCN(CC(=O)Nc2ccc3c(c2)OCCO3)CC1`, -7.47% (inactive); for `O=C(CCNS(=O)(=O)c1ccc(Cl)cc1)NCc1ccccn1`, -6.95% (inactive).
Same read-out and setting: the result for `COCCNC(=O)CSc1nc(-c2ccc(OC)c(OC)c2)cc(C(F)(F)F)n1` reads -11.1% (inactive); that for `CCOc1ccc2ccccc2c1/C=N/n1cncn1`, -11.2% (inactive).
On the same count and under the same terms, the result for `CCOC(=O)C1CCCN(C(=O)c2cc(=O)c3ccccc3o2)C1` (centres undefined) reads -4.92% (inactive); that for `COc1ccc(CN(C(=O)c2oc3ccccc3c2C)C2CCS(=O)(=O)C2)cc1` (centres undefined), 8.78% (inactive).
For the compound `COC(=O)CCc1c(C)c(C#N)c2nc3ccccc3n2c1N1CCCC1`, the differential viability (reversal) was 45.5% (inactive).
`COC(=O)c1ccccc1NC(=O)c1noc2c1CCC2`: the differential viability (reversal) is -4.56% (inactive).
As for `Cc1ccc(S(=O)(=O)NCC(=O)N(CC(=O)NC2CCCCC2)Cc2ccco2)cc1`, the differential viability (reversal) was 2.62% (inactive).
On to `O=C(CNC1CCCCCC1)Nc1ccc(S(=O)(=O)NC2CC2)cc1`, for which the differential viability (reversal) is 5.79% (inactive).
Same read-out and setting: the result for `Cn1c2c(c(=O)n(C)c1=O)C(c1cccc(Br)c1)C1C(=O)c3ccccc3C1=N2` (centres undefined) reads 5.16% (inactive); that for `CC(C)Nc1ncnc2c1cnn2-c1ccccc1`, 4.19% (inactive); that for `CN(C)/C=C(\C#N)c1nc2ccccc2[nH]1`, 20.9% (inactive).
For `Oc1ccc2[nH]cnc2c1CN1CCCCC1`, the differential viability (reversal) is 7.21% (inactive).
As to `COc1ccc(S(=O)(=O)C(C#N)c2nc3ccccc3nc2N2CCCC(C)C2)cc1` (centres undefined), the differential viability (reversal) is -10.6% (inactive).
On the same count and under the same terms, for `Cc1ccc(S(=O)(=O)N(CC(=O)NCc2ccco2)Cc2ccccc2F)cc1` the value was 21.3% (inactive).
Consider `COc1ccc(C(=O)NCc2ccccc2OC)cc1`, for which the differential viability (reversal) was 9.52% (inactive).
Take `CN(C)CCN1C(=O)c2oc3ccc(Cl)cc3c(=O)c2C1c1cccc(Br)c1` (centres undefined): the differential viability (reversal) was 2.96% (inactive).
Regarding `CCOC(=O)Nc1ccc(OC)cc1S(=O)(=O)N1CCCCC1`, the differential viability (reversal) is 17.7% (inactive).
For `CCOC(=O)CSc1nnc([C@H](CC(C)C)NC(=O)OC(C)(C)C)o1`, the differential viability (reversal) was -0.88% (inactive).
As for `O=C(CSc1nnc(-c2ccccc2)c(-c2ccccc2)n1)N1CCOCC1`, the differential viability (reversal) was 12.8% (inactive).
On to `CCOC(=O)C(C)Sc1nc2c(cnn2-c2ccc(C)cc2)c(=O)[nH]1` (centres undefined), for which the differential viability (reversal) was -58.2% (inactive).
For the compound `O=c1c2ccccc2nnn1CSc1nnc2sc3ccccc3n12`, the differential viability (reversal) was 9.79% (inactive).
As for `COc1ncnc2c1N=C1CC(C)(C)CC(N)=C1S2`, the differential viability (reversal) is 4.68% (inactive).
With `CCc1ccc(CNCc2cccnc2)cc1`, the differential viability (reversal) is 6.96% (inactive).
On to `O=C(NC1CCN(Cc2nnnn2CCc2ccccc2)CC1)c1ccccc1F`, for which the differential viability (reversal) is -11.7% (inactive).
Take `COc1ccc(C(=O)N(CCCO)Cc2cc3c(C)ccc(C)c3[nH]c2=O)cc1OC`: the differential viability (reversal) is 12.2% (inactive).
With `Nc1cc(-c2ccccc2)ccc1O`, the differential viability (reversal) is 12% (inactive).
Take `Cc1cc(NC(=O)COc2cccc3cccnc23)no1`: the differential viability (reversal) was 1.54% (inactive).
For `Cc1cc(Br)ccc1NC(=O)CNC(=O)CSc1n[nH]c(N)n1`, the differential viability (reversal) was 16.3% (inactive).
In the case of `CC(=O)NCCOc1cccc(OCCNC(C)=O)c1`, the differential viability (reversal) is -5.34% (inactive).
